The target of assay [1] is T1, Serine/threonine-protein kinase TBK1 (Homo sapiens) (UniProt Q9UHD2).
T1 sequence (whole entry): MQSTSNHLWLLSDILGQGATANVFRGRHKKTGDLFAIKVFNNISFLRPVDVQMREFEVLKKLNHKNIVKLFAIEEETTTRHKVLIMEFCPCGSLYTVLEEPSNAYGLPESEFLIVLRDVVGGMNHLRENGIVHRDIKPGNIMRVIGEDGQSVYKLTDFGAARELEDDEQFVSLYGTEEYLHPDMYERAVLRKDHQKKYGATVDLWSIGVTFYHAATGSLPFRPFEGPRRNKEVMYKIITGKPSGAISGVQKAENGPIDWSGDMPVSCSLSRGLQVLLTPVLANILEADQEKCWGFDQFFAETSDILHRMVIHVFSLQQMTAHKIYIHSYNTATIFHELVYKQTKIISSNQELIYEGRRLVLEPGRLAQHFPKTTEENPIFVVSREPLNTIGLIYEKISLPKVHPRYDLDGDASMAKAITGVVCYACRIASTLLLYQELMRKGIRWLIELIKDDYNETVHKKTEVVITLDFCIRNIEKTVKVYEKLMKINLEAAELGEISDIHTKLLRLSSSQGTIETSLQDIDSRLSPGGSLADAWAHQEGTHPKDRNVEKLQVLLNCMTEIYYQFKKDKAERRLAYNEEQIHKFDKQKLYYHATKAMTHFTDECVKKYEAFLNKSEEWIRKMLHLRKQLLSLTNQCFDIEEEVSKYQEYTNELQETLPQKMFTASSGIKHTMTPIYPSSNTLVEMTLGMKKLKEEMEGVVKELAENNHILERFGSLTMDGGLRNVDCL
Particulars: at 1 µM.

The target in assay [2] is T1, Serine/threonine-protein kinase TBK1 (Homo sapiens). Particulars: at 10 µM.
Assay [3] concerns the target T2, TGF-beta receptor type-1 (Homo sapiens) (UniProt P36897).
T2 sequence (whole entry): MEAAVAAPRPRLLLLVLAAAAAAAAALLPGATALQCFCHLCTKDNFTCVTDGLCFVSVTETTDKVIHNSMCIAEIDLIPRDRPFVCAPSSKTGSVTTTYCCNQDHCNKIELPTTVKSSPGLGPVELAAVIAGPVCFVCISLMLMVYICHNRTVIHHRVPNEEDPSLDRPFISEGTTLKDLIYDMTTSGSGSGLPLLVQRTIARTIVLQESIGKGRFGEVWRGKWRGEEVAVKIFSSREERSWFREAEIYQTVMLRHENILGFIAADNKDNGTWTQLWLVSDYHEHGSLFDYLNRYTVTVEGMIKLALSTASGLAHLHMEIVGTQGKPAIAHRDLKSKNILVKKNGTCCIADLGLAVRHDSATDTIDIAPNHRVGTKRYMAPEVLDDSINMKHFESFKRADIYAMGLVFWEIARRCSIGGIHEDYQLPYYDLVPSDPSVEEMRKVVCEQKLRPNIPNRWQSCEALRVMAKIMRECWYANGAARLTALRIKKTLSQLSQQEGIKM
Particulars: at 1 µM.

The target of assay [4] is Insulin-like growth factor 1 receptor (Homo sapiens) (UniProt P08069). Particulars: at 10 µM.
Sequence of Insulin-like growth factor 1 receptor (Homo sapiens) (P08069 31-736 limits assumed): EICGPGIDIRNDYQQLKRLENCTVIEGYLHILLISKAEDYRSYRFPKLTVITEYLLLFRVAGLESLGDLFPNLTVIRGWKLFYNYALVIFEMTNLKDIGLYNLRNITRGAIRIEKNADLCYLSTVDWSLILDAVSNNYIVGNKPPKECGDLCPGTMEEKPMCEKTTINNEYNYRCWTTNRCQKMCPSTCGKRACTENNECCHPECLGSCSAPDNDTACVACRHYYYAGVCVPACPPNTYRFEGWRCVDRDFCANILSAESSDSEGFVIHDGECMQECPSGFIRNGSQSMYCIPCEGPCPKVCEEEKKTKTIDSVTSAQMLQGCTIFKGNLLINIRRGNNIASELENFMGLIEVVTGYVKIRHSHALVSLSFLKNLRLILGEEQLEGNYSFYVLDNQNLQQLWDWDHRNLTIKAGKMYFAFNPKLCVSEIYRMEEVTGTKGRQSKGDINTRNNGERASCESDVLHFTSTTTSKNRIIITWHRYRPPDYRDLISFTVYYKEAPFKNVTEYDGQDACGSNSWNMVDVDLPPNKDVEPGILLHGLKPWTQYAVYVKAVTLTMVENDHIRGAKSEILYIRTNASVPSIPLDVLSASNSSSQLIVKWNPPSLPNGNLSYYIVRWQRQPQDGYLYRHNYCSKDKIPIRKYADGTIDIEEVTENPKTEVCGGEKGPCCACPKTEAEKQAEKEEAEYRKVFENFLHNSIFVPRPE
Sequence of Insulin-like growth factor 1 receptor (Homo sapiens) (P08069 741-1367 limits assumed): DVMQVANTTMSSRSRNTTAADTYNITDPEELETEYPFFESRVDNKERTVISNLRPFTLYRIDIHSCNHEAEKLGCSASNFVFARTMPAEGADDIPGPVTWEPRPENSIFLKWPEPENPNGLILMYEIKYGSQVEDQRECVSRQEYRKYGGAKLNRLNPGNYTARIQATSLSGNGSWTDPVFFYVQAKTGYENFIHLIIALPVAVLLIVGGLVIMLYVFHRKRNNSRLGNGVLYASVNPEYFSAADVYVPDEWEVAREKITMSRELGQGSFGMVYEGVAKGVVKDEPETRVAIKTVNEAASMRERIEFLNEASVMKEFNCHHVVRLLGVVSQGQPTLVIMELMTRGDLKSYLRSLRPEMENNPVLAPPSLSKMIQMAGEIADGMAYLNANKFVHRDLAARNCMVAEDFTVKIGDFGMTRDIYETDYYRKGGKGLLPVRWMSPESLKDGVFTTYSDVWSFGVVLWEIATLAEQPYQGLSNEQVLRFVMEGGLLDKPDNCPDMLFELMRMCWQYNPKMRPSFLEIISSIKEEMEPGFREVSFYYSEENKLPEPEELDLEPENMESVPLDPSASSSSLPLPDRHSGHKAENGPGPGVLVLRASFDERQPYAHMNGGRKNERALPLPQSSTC
The target in assay [5] is T3, Inhibitor of nuclear factor kappa-B kinase subunit alpha (Homo sapiens) (UniProt O15111).
T3 sequence (whole entry): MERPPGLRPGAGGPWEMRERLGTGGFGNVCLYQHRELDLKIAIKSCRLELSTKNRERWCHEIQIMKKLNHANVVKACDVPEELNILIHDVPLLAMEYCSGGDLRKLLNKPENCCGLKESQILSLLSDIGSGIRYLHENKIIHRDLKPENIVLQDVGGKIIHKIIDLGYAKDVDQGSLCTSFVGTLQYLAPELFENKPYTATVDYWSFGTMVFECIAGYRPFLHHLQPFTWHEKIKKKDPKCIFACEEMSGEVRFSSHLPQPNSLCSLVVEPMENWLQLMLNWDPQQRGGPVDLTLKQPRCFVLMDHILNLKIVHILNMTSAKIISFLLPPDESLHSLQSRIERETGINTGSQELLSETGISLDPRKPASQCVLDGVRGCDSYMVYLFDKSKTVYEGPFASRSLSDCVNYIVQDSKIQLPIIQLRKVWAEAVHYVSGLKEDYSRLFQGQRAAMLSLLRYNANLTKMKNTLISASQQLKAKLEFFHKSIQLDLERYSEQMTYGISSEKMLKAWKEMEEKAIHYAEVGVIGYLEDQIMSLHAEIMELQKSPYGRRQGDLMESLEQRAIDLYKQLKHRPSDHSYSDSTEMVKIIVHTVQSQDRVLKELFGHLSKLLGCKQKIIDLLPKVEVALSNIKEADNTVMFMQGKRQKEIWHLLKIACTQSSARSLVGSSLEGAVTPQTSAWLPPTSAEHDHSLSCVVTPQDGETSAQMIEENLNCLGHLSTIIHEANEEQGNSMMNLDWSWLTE
Particulars: at 1 µM.

Assay [6] has as its target T3, Inhibitor of nuclear factor kappa-B kinase subunit alpha (Homo sapiens). Particulars: at 10 µM.
Assay [7] concerns the target T4, Inhibitor of nuclear factor kappa-B kinase subunit beta (Homo sapiens) (UniProt O14920).
T4 sequence (whole entry): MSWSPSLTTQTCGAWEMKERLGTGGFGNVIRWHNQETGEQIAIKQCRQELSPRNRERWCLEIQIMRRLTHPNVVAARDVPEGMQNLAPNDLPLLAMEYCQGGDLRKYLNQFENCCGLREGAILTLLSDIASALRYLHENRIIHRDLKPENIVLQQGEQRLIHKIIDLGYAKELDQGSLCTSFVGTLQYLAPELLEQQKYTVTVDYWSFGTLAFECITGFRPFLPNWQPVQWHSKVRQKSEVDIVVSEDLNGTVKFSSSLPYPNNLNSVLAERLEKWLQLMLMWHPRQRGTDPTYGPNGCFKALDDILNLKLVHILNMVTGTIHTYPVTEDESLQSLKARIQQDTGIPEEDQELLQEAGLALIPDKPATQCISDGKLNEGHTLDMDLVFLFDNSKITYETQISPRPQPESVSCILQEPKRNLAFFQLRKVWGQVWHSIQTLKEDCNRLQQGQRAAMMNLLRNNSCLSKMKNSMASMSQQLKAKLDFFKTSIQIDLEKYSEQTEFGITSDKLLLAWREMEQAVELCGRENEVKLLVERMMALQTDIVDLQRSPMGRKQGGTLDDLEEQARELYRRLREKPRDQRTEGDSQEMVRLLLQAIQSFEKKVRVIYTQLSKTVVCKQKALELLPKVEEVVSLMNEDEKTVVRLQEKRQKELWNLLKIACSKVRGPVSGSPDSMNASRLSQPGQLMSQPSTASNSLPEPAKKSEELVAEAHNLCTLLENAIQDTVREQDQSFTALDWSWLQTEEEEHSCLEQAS
Particulars: at 1 µM.

The target of assay [8] is T4, Inhibitor of nuclear factor kappa-B kinase subunit beta (Homo sapiens). Particulars: at 10 µM.

From ChEMBL document CHEMBL2218924, “A broad activity screen in support of a chemogenomic map for kinase signalling research and drug discovery” (Biochem J, 2013) come the findings set out here.

Turning to `COc1cc2ncnc(Nc3ccc(NC(=O)c4ccccc4)cc3)c2cc1OC`, the residual activity was 96% in assay [1]; 75% in assay [2]; 98% in assay [3]; 103% in assay [4]; 102% in assay [5]; 96% in assay [6]. For the same compound, the residual activity came out at 109% in assay [7] and 106% in assay [8].

By residual activity is commonly meant the signal under treatment as a percentage of the control signal.
